High-throughput results deposited in PubChem BioAssay by National Center for Advancing Translational Sciences (NCATS).
This is a sample that favours compounds with a hit; in the whole collection about 11% have one here.
PNC assembly inh = blocks assembly of the perinucleolar compartment; PC3M PTB-GFP, PNC prevalence imaging, 16 h; stronger effect = lower value; activity change (PNC), negative = inhibition, % at 10 µM; hit rate 3.1% among 140,000;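 active means readout at or below -70, meaning at least 70% loss of cells showing the perinucleolar compartment, a nuclear body marking cancer cells; inconclusive means readout between -30 and a set limit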;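 further: plate controls were DMSO wells for no effect and camptothecin positive control wells for full effect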
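PC3M cells stably expressing PTB-GFP, 750–1000 cells/well, treated 16 h at 37 °C with compound (23 nl of library stock), in duplicate. After paraformaldehyde fixation and Hoechst stain, imaged at 20x; PNC prevalence scored by image analysis.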
ALDH1A1 inh = ALDH1A1 (human) enzyme inhibition; Potency, µM (highest dose often 75.3 µM), for the others: at the top dose activity, negative = inhibition, actives largely listed as inhibitors; Purified ALDH1A1, NADH fluorescence, propionaldehyde substrate; AID 1030; hit rate 7.3% among 220,000;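 further: potency means the concentration at half of the fitted maximal effect; plate controls were no enzyme wells and a reference inhibitor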
Target sequence (P00352 whole entry, looked up): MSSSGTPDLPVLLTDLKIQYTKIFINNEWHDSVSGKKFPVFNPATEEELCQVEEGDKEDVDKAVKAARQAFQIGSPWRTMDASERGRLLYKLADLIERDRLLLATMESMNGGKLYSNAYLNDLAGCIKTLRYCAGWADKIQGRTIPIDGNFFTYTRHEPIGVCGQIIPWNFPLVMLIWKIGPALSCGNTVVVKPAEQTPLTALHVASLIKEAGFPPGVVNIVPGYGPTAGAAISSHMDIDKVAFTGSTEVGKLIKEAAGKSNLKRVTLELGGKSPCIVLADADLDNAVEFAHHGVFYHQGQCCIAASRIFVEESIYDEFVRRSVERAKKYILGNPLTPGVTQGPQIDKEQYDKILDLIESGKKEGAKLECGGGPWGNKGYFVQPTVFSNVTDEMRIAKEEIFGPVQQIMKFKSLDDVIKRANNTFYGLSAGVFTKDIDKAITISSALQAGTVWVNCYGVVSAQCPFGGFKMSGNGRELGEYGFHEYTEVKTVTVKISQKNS
HPGD inh = inhibitors of human 15-hydroxyprostaglandin dehydrogenase (HPGD). purified HPGD, NADH fluorescence kinetic, PGE2 substrate. P15428. AID 894. hit rate 4.3% among 150,000. Potency, µM, inactives show at the top dose activity change, negative = inhibition, usual class: inhibitors; further: potency means the concentration at half of the fitted maximal effect
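NADH formation kinetics: reaction with 30 uM PGE2 and 1 mM NAD+ (final), 20 nM enzyme, Tris-HCl pH 8 with Tween 20, after 15 min compound preincubation at room temperature. Fluorescence change, last versus first of five reads.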
An asterisk follows results filed as active; ? = inconclusive; / = no result shown; [ ] = dose if it differs, or a comment. Unless noted, the call rests on the fitted dose curve; in most records, active means well fitted inhibition curve with a large enough effect (not every such curve was filed as active); inconclusive means small, poorly fitted or top-dose-only effect, or another doubt; inactive means no such curve, though single readings can be large or run the other way. Unless noted, on the % scale 0 is the no-effect control and ±100 the full control effect.

SMILES	PNC assembly inh	ALDH1A1 inh	HPGD inh
COc1cccc(C(=O)Nc2ccccc2)c1	41.0	2.3%	-20.7%
CCCCCCC[N+](CC)(CC)CCCCc1ccc(Cl)cc1	/	18.0%[20.9 µM]	-0.6%
CCCCn1c(-c2cc(Cl)ccc2OC)n[nH]c1=S	47.3	?	28.2µM*
CC(C)(C)SCCNS(=O)(=O)c1ccc2ccccc2c1	13.8	15µM*	-20.5%
COc1ccccc1/C=C/C1(C(=O)NC2CCCC2)CC(=O)N1c1ccc(F)cc1 (configuration not stated)	-25.5	31.6µM*	-11.7%
CC(C)=C[C@H]1[C@@H](COC(=O)c2cc3c(cc2Cl)OCO3)C1(C)C	/	-2.3%[13.5 µM]	-18.4%
O=[N+]([O-])c1ccc(/C=N/NC(=S)Nc2ccccc2)o1	125.8	2.4%	25.1µM*
NS(=O)(=O)c1cccc(NC(=O)c2cccnc2Oc2ccccc2)c1	/	-11.3%	/
CCOC(=O)c1ccc(N2C(=O)CC(NC3CCN(C(=O)c4cccc(Cl)c4)CC3)C2=O)cc1 (configuration not stated)	6.2	12.6µM*	-8.0%
Cc1cc(C)cc(-n2c(SC(C)C(=O)NCc3ccc4c(c3)OCO4)nc3ccccc3c2=O)c1 (configuration not stated)	-10.2	15.0%	-0.4%
O=C(CN1C(=O)C2CCCCC2C1=O)Nc1ccc(S(=O)(=O)Nc2ncccn2)cc1 (configuration not stated)	/	14.8%	/
CSc1nc(C)c(Oc2ccccc2)c(=O)n1C	-21.1	13.3%	12.6µM*
Cc1cnc(CNc2nc(-c3ccccc3Cl)nc3ccccc23)cn1	/	14.1µM*	/
CC(C)CN1CCN(C2CCN(C(C)C)CC2)C(CCO)C1 (configuration not stated)	/	5.9%	/
Cc1ccc(Oc2ccc(-c3nnc(-c4ccccc4)o3)cc2[N+](=O)[O-])cc1C	?	-8.6%	-16.4%
Cc1ccc(C)c(-n2c(C)cc(/C=N/NC(=O)c3c(C)nc4cc(C)ccn34)c2C)c1	-27.6	12.6µM*	?
CCC(=O)Nc1ccccc1Nc1cc(C#N)c(C#N)cc1[N+](=O)[O-]	11.1	3.8%	-5.9%
Oc1ccc(N=Cc2cc(Br)c(N3CCOCC3)o2)cc1	27.5	8.91µM*	-25.0%
CC1CN(c2ccc(Cl)cc2[N+](=O)[O-])CCN1S(C)(=O)=O (configuration not stated)	/	33.1%	/
CCCC(=O)Nc1ccccc1Sc1ncnc2scc(-c3ccccc3)c12	5.8	4.9%	-2.5%
CCCCCCCCCCCCCCCC(=O)C1=C(O)C(CO)OC1=O (configuration not stated)	/	-5.3%	/
O=C(NNC(=O)C(c1ccccc1)c1ccccc1)c1cccs1	-18.4	-7.4%	-3.9%
COc1cc2cc(CN(Cc3cccs3)C(=S)Nc3ccc(C)cc3)c(=O)[nH]c2cc1OC	-23.9	?	?
Cc1nn(C)c(=O)n1N(C)c1ncc(C(F)(F)F)cc1Cl	/	8.7%	/
COc1cccc(/C=N/Nc2ncnc3scc(-c4ccccc4)c23)c1OC	12.3	?	17.8µM*
SMILES	PNC assembly inh	ALDH1A1 inh	HPGD inh
COC(=O)c1ccc(C(NC(=O)OCc2ccccc2)/C(C)=C/[C@@H](C)C(=O)NCc2nn(-c3ccccc3)nc2C)cc1 (some centres not stated)	/	?	-16.9%
Cc1cccc(NC(=O)C(=O)NCc2ccc3c(c2)OCO3)c1C	/	11.5%	/
N#CC1=C(SCC(=O)Nc2ccccc2)NC(=O)CC1c1ccc(O)cc1 (configuration not stated)	4.2	?	-1.7%
COc1ccccc1NS(=O)(=O)c1ccc(O)c(C(N)=O)c1	?	?	-16.2%
COc1ccccc1NS(=O)(=O)c1ccc(O)c(C(=O)OCC(=O)N2c3ccccc3CC2C)c1 (configuration not stated)	/	7.94µM*	/
Cn1c(C(=O)N2CCc3ccccc3C2)cc2oc3ccccc3c21	-118.9*	-8.3%	0.708µM*
COc1ccc(CNC(=O)c2c(-c3cc(Cl)c(OC)c(Cl)c3)noc2C)cc1	22.0	0.0447µM*	-6.8%
CCCCCC(=O)NC(=S)Nc1ccccc1C(=O)OC	-9.4	?	-9.7%
COc1ccccc1-n1c(=S)sc2c(=O)n(Cc3ccco3)c(SC)nc21	?	20µM*	-27.6%
CN(c1ccccc1)S(=O)(=O)c1ccc(Cl)nc1	/	-2.8%	/
S=C(NCc1ccc(Cl)cc1Cl)Nc1ccccc1	-20.2	?	-23.3%
COc1ccc(NS(=O)(=O)c2ccc(O)c(C(=O)OCC(=O)Nc3ccc4c(c3)OCCO4)c2)cc1	-7.8	22.4µM*	?
COc1ccc(/C=C(\NC(=O)c2ccccc2)C(=O)OC[C@@H]2CCC[N+]3(C)CCCCC23)cc1OC (some centres not stated)	/	0.8%	/
Cc1cc(C)c(C(=O)CSc2n[nH]c(-c3ccncc3)n2)c(C)c1	/	11.0%	/
CCOc1ccc(NC(=O)c2cccnc2SC)cc1	/	2.6%	/
COc1ccc(NC2=C(NCCO)C(=O)c3ccccc3C2=O)cc1	?	11.2µM*	-18.1%
O=C(c1ccc(C#CC2(O)CCCCC2)cc1)N1CCOCC1	?	-11.3%	14.1µM*
CCOC(=O)c1ccc(N2C(=O)CC(N3CCOCC3)C2=O)cc1 (configuration not stated)	36.6	25.1µM*	-3.5%
COc1cc2oc(=O)cc(-c3ccc(-c4sccc4C=O)cc3)c2c(OC)c1OC	/	-6.7%	-11.1%
O=C(Nc1nc(-c2ccco2)cs1)c1ccccc1	27.3	?	-29.4%
NC1=NC(=Nc2cccc(Cl)c2)c2ccccc21	?	5.2%	-28.3%
Cc1ccc(C(=O)C(OC(=O)CN2C(=O)c3ccccc3C2=O)c2ccccc2)cc1C (configuration not stated)	12.5	-5.0%	-13.9%
Cc1nc2nc(SCC(=O)N3CCOCC3)nn2c(C)c1Cc1c(F)cccc1Cl	-0.8	?	8.91µM*
O=S(=O)(NCCSc1nc2ccccc2o1)c1ccccc1	?	?	-11.1%
COc1ccccc1C(=O)/C=C/c1ccc(N2CCCCC2)c([N+](=O)[O-])c1	?	6.31µM*	-10.5%
SMILES	PNC assembly inh	ALDH1A1 inh	HPGD inh
CCOC(=S)N/C(=N\S(=O)(=O)c1ccccc1)c1ccccc1	-100.0*	11.2µM*	?
C=C1C2(C(=O)Nc3ccc(SC(F)F)cc3)CCC(C2)C1(C)C (configuration not stated)	?	10.6%	-1.4%
Cc1cccc(C)c1OCC(=O)Nc1ccc(NC(=O)c2ccco2)cc1	/	-10.8%	/
O=C(NC1CCCCC1NC(=O)c1cccs1)c1cccs1 (configuration not stated)	38.2	9.1%	-8.4%
Fc1ccccc1NC(=S)N(CCN1CCCCC1)Cc1ccco1	/	-10.2%	/
O=C(c1cccc(C(F)(F)F)c1)C1CCCN(C(=O)CCCn2cncn2)C1 (configuration not stated)	/	0.7%	/
